GC-B act – GC-B (human) receptor activation; HEK293-GC-B cells, CNP EC30, cGMP TR-FRET; 0% at EC30 CNP, 100% saturating CNP; actives 0.11% (n = 370,000); P20594; activation, % at 10 µM;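 active means activation at 10 µM reaching about 35% in either raw or pattern-adjusted values, limit read from the data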
Target sequence (P20594 whole entry, looked up): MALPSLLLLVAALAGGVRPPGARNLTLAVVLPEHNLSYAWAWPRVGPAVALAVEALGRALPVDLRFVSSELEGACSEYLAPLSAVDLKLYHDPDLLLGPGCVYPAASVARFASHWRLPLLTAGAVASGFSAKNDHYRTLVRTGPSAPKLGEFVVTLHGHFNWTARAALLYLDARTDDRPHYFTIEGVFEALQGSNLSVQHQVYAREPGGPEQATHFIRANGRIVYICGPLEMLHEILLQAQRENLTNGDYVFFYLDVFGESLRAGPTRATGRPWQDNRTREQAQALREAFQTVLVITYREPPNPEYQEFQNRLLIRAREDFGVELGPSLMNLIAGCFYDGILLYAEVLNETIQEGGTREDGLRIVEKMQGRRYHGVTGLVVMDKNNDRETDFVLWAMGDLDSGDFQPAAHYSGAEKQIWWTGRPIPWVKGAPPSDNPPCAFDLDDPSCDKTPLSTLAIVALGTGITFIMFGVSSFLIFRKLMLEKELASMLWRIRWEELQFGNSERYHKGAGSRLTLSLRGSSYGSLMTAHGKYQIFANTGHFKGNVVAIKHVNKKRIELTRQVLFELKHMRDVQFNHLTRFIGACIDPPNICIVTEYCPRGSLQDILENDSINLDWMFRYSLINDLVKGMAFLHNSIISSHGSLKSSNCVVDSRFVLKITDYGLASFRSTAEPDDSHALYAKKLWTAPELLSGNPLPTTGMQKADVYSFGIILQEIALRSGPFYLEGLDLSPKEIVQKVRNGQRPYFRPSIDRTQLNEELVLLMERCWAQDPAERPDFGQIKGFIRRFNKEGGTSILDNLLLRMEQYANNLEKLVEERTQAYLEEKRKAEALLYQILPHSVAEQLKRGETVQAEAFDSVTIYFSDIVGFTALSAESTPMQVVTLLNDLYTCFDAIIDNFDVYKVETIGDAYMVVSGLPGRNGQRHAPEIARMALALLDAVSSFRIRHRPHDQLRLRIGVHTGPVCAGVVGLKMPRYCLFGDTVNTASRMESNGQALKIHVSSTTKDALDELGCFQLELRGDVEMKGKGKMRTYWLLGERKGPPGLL
Efflux pump inh – blocks antifungal efflux pumps in multiplex yeast assay; inhibition, % at 10 µM; actives 0.44% (n = 330,000); S. cerevisiae Candida pump triplex, Nile Red efflux;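 active means plate passing quality check with inhibition over a set limit, or well fluorescence over plate mean plus 4 SD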;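 further: Nile Red retained in pooled yeast measured as flow cytometry median fluorescence; 0% = buffer negative control and 100% = Enniatin B positive control; higher means more Nile Red kept so more efflux inhibition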
NSD2 HMT inh – NSD2 (human) methyltransferase inhibition; AID 743445; NSD2 peptide methylation, AlphaScreen, 120 min; O96028; inhibition, % at 12.5 µM; actives 0.54% (n = 310,000); in the data active means inhibition above about 50%
V-ATPase pHluor – yeast V-ATPase proton transport regulation by pHLuorin. S. cerevisiae, pHLuorin cytosolic pH fluorescence. response, % at 10 µM. actives 0.37% (n = 350,000). AID 504577; in the data active means response mostly above about 7.3%, no sharp cut-off; inactive means mostly below about 5.4%; further: actives read high
Rce1 inhib – blocks yeast Ras-converting enzyme; Q03530; actives 0.27% (n = 290,000); AID 2563; calls only; yeast membranes, quenched prenylated peptide cleavage fluorescence;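 active means fall in fluorescence gain of 50% or more versus controls, with final raw signal at or below 3038400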;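 further: plate controls were neutral control wells for no effect and wells lacking membranes for full effect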
NPR1 activator – GC-A (human) enzyme activation | activation, % at 10 µM | actives 0.14% (n = 370,000) | HEK293 GC-A cells, cGMP TR-FRET, EC30 ANP; 0% at EC30 ANP, 100% saturating ANP; in the data active means activation above about 40%
VATPase regulator – modulates yeast V-ATPase proton transport | S. cerevisiae pHLuorin cytosolic pH | actives 2% (n = 980) | shares compounds with V-ATPase pHluor | response, % at 10 µM; in the data active means response above about 24%;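 further: plate controls were vehicle wells for no effect and positive control wells for full effect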
* = called active by the depositor; i = inactive; nt = no result given. Shown are actives, neighbours in structure and some others; about 1.6% of the full set was active somewhere.

SMILES	GC-B act	Efflux pump inh	NSD2 HMT inh	V-ATPase pHluor	Rce1 inhib	NPR1 activator	VATPase regulator
COC/C=C/C1=CC2=CC(=O)C(C)(OC(=O)c3cnc4ccccc4n3)C(=O)C2=CN1Cc1ccccc1 (stereo not given)	7	0	nt	1	i	-1	nt
Cc1cc(OC(C)CCN2CCC(C(O)(c3ccccc3)c3ccccc3)CC2)ccc1Br (stereo not given)	-2	nt	nt	nt	nt	-20	nt
CN1CCN(C(=O)CN(CCc2ccccc2)S(C)(=O)=O)CC1	2	0	-3	11*	i	1	1
COc1ccc(CCNC(=O)CSc2nnc(-c3ccccc3)o2)cc1OC	2	0	3	11*	i	4	6
CCOc1cc(/C=C2\SC(=S)N(Nc3ccccc3)C2=O)ccc1O	5	0	9	-5	i	0	nt
Cc1ccc(S(=O)(=O)N2CCN(c3ccccc3)CC2)cc1C(N)=O	-4	0	-2	9.8*	i	1	-1
COC(=O)[C@]12C[C@H](CC(=O)NCC3CCCCC3)C(=O)N(Cc3cccc4ccccc34)C1=C[C@H](C(C)C)O[C@@H]2C1CC1	-2	nt	nt	nt	nt	-4	nt
O=C(CSc1nnc(-c2ccccc2)o1)NC(=O)Cc1ccccc1	-1	0	-3	4	nt	0	0
O=C(CSc1n[nH]c(=O)[nH]c1=O)Nc1c(Cl)cc(Cl)cc1Cl	0	0	-6	13*	nt	-4	-1
O=C(O)c1cccc(O)c1O	-5	0	nt	1	i	1	nt
O=c1c2ccccc2nc2n1CCCN2	3	0	3	1	i	-2	nt
O=C(Cc1c(Cl)cccc1Cl)OCC(=O)N1CCOCC1	-1	0	0	13*	nt	1	3
Cc1ccc(/C=N/NC(=O)c2nnn(-c3nonc3N)c2CSc2ccccc2)s1	-7	-1	-5	8.1*	i	4	-3
O=C(/C=C/c1cccs1)N1CCC2(CC1)Oc1ccc(F)cc1C(=O)C21CC(c2ccc(Cl)cc2)=NO1 (stereo not given)	6	0	nt	1	i	-2	nt
C[n+]1cc[nH]c1SCC(=O)c1ccc(Cl)cc1	10	0	-2	7.5*	i	-5	4
CC(C)NC(=O)COc1ccccc1C#N	4	0	0	14*	i	3	-2
O=C(CCSc1ccc(Cl)cc1)NC1CCCCC1	1	0	-5	13*	i	-3	-1
CCCCn1c(N)c(N(CC)C(=O)c2cccc(OCc3ccccc3)c2)c(=O)[nH]c1=O	2	0	2	11*	nt	5	0
CCC/C=C/c1ccc(CN2C(CC(C)C)C(=O)N(Cc3cn(CCC4OCCO4)nn3)CCS2(=O)=O)cc1 (stereo not given)	-1	nt	nt	9.2*	nt	1	-3
CCOC(=O)Cn1cc(CN2CCS(=O)(=O)N(Cc3ccc(F)cc3)C(C(=O)OC)C2)nn1 (stereo not given)	1	nt	nt	nt	nt	3	nt
CCOC(=O)CSc1nc2ccccc2c(=O)[nH]1	3	0	nt	10*	i	-1	0
N#Cc1cccc(NC(=O)OC2CC3CC2[C@H]2CCCCN2C3)c1 (stereo not given in full)	1	nt	nt	nt	nt	-2	nt
O=C(Nc1ccccc1)OCCCc1ccccc1	1	1	-22	2	i	2	nt
COc1ccc2c(c1)Cc1sc(NC(=O)c3ccco3)nc1-2	-3	0	26	2	nt	8	nt
Cc1cc(Br)ccc1NC(=O)CN(C)C(=O)C1CCN(C(=O)c2ccc(F)cc2)CC1	2	0	-1	12*	i	4	1
SMILES	GC-B act	Efflux pump inh	NSD2 HMT inh	V-ATPase pHluor	Rce1 inhib	NPR1 activator	VATPase regulator
CCOC(=O)Cn1c(-c2ccccc2)nc2ccccc2c1=O	7	0	-5	1	i	-2	-3
CCOC(=O)NC(Nc1ccc(S(N)(=O)=O)cc1)(C(=O)OCC)C(F)(F)F (stereo not given)	4	0	-1	13*	i	4	2
CN(Cc1ccccc1)S(=O)(=O)c1cccc(C(=O)OCc2ccc(C(F)(F)F)cc2)c1	5	nt	-4	nt	nt	2	nt
CC(C)=C1C2CCC1C1C(=O)N(c3nccs3)C(=O)C21 (stereo not given)	2	0	-4	2	i	-4	nt
O=C(CCS(=O)(=O)c1ccccc1)Nc1ccc(F)cc1F	-5	nt	-1	nt	nt	0	nt
Cn1c(=O)oc2cc(S(=O)(=O)Nc3ccc(F)cc3)ccc21	2	0	-1	7.4*	i	5	1
COc1ccc(NC(=O)N2CCC(c3nc4ccc(Cl)cc4[nH]3)CC2)cc1OC	-8	nt	9	nt	nt	-2	nt
COc1cc(-n2c(C)nc3cc(C(=O)O)ccc32)cc(OC)c1OC	1	0	-1	6	i	-1	nt
COc1cccc(S(=O)(=O)N(C)C[C@@H]2OCc3cnnn3CCCC(=O)N([C@H](C)CO)C[C@@H]2C)c1	3	nt	nt	7.5*	nt	2	1
O=[N+]([O-])c1ccc(CS(=O)c2ccccc2)cc1 (stereo not given)	-1	nt	0	-3	nt	1	nt
CCOC(=O)N=Nc1c(O)n(C)c2ccccc12	0	0	1	0	i	2	2
CCOC(=O)[C@]12CCCC=C1N(CCCOC)C(=O)[C@@H]2CC(=O)NCc1cccc(C(F)(F)F)c1	5	nt	nt	nt	nt	5	nt
CC(=O)C1(C(=O)NC2CCCC2)CC(c2ccccn2)=NO1 (stereo not given)	4	nt	nt	nt	nt	2	nt
CN1C(=O)c2cc(NC(=O)C3CCCCC3)ccc2OC[C@H]2O[C@@H](CC(=O)NC3CCCC3)CC[C@H]21	-7	nt	nt	nt	nt	0	nt
CCOC(=O)c1n[nH]c2ccccc12	4	0	2	4	i	2	-4
O=C(OC12CCCN(C1)/C(=C/c1ccncc1)C2)c1cccc(F)c1 (stereo not given)	3	nt	nt	nt	nt	-2	nt
Cc1nn(C)cc1C(C)NC(=O)c1cc(COc2c(F)cccc2F)on1 (stereo not given)	2	0	0	11*	i	1	-3
CN(Cc1nc(C(c2ccccc2)c2ccccc2)no1)CC1COCCO1 (stereo not given)	0	0	-2	11*	i	3	-5
CCOc1ccc(-n2c(SCC(=O)Nc3ccc(S(=O)(=O)Nc4cc(C)nc(C)n4)cc3)nnc2-c2ccc(OC)cc2)cc1	4	nt	2	nt	nt	0	nt
CCC[C@H]1[C@@H](OC(=O)NCc2ccc(C)o2)CC[C@@]23CCCN2C(=O)CCC[C@@H]13	-14	nt	nt	nt	nt	-13	nt
COC(=O)c1cc(NC(=O)NC2CCCCN(Cc3cccc(Cl)c3)C2=O)cc(C(=O)OC)c1 (stereo not given)	2	nt	nt	nt	nt	-11	nt
O=C(NCCc1ccccc1)OCc1cn(-c2cccc(F)c2F)nn1	6	nt	11	nt	nt	1	nt
